AmpC no deterg: inhibitors of E. coli AmpC beta-lactamase without detergent. AmpC nitrocefin hydrolysis, absorbance 480 nm, 0.0001% Triton. Potency, µM (highest dose often 57.1 µM), without a hit: at the top dose activity change, negative = inhibition, hits mostly inhibitors. 330,000 tested, 0.52% active;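 also: plate controls were no compound for no effect and no enzyme for full effect; nearly all actives have a fitted effect of over 20% in size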
Target sequence (P00811 whole entry, looked up): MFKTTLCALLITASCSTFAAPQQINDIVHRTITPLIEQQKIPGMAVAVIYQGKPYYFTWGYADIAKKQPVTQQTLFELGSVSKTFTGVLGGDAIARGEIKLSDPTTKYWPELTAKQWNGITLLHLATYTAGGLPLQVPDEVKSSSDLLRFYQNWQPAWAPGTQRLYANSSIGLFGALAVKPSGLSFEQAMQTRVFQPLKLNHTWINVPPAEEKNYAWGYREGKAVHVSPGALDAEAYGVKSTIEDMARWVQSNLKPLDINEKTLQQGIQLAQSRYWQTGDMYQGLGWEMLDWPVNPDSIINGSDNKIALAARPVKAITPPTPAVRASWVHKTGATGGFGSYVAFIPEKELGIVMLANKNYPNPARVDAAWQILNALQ
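AmpC (5.3 nM in the dispensed reagent) in 20 mM phosphate pH 7.0 with 0.01% (detergent screen) or 0.0001% Triton X-100 was preincubated with compounds for 15 min at room temperature. Nitrocefin was then added from an 800 uM solution, and hydrolysis was followed at 480 nm.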
Sm TGR inh: S. mansoni TGR enzyme inhibition. Potency, µM (titrated, usually from 114 µM), for inactives: at the highest dose activity change, negative = inhibition, most hits filed as inhibitors. purified TGR, DTNB reduction, TNB absorbance 405 nm. AID 485364. 360,000 tested, 3% active. Q962Y6; also: nearly all actives have a fitted effect of over 60% in size
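First, TGR (20 nM dispensed) and NADPH were mixed with compound. Second, a 15 min room-temperature incubation followed. Third, further NADPH and then DTNB were added to start the reaction. Finally, TNB absorbance was monitored kinetically.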
AMA1-RON2 inh: inhibitors of Plasmodium falciparum AMA1-RON2 interaction; AlphaScreen AMA1-biotinylated RON2 peptide binding; Potency, µM (doses to about 58.2 µM), for inactives: at the highest dose activity change, negative = inhibition, usual class: inhibitors; 360,000 tested, 0.2% active;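 also: 0% = vehicle wells and -100% = peptide control; nearly all actives have a fitted effect of over 45% in size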
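AMA1 (3D7) with his tag at 25 nM final met compounds first, then biotinylated RON2 peptide at 25 nM; detection used donor plus acceptor beads, 10 µg/mL apiece, read by AlphaScreen after 30 min at room temperature.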
RE007 growth inh: less growth of the S. pombe RE007 Vpr strain. 360,000 tested, 0.21% active. S. pombe RE007 Vpr strain, BacTiter-Glo ATP luminescence, 24 h. Potency, µM (series often up to 92.2 µM), without a hit: at the top dose activity change, negative = less growth, actives largely listed as inhibitors; active = well fitted falling curve with a large enough effect; inconclusive = small, poorly fitted or top-dose-only effect; inactive = no such curve, though single readings can be large or run the other way; also: nearly all actives have a fitted effect of over 50% in size
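Fission yeast RE007 carrying one integrated HIV-1 vpr copy, seeded at OD 0.01 in PMG+AL medium with 23 nL pinned compound. Grown 24 h at 30 degrees; viability read by BacTiter-Glo luminescence after 5 min.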
AmpC inh detg: AmpC beta-lactamase inhibition with detergent present. AmpC hydrolysis of nitrocefin, absorbance 480 nm, 0.01% Triton. 370,000 tested, 0.041% active. Potency, µM (top dose mostly 114 µM), for the others: at the top dose activity change, negative = inhibition, hits mostly inhibitors. AID 485294. P00811;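 also: 0% = no-compound wells and -100% = no-enzyme wells; nearly all actives have a fitted effect of over 25% in size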
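AmpC (5.3 nM in the dispensed reagent) in 20 mM phosphate pH 7.0 with 0.01% (detergent screen) or 0.0001% Triton X-100 was preincubated with compounds for 15 min at room temperature. Nitrocefin was then added from an 800 uM solution, and hydrolysis was followed at 480 nm.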
Active calls of the source: *; ? = inconclusive; . = no result given. Most compounds without a hit are left out; they make up all but 3.2% or so of the library. Unless noted, calls follow the shape of the dose curve; as a rule, active = well fitted curve in the direction sought with a large enough effect; inconclusive = small, poorly fitted or top-dose-only effect, or another doubt; inactive = no such curve, though single readings can be large; an effect the other way counts as inactive or inconclusive. Unless noted, % is scaled to controls: 0 for no effect and ±100 for the full control effect; potency is read from the fitted curve at half-maximal effect.

SMILES	AmpC no deterg	Sm TGR inh	AMA1-RON2 inh	RE007 growth inh	AmpC inh detg
O=c1[nH]nc(CNc2ccc(C(F)(F)F)cc2)c2ccccc12	-34%	-2%	0%	8%	?
COc1ccc(N(CC(=O)Nc2ccc3c(c2)OCCO3)S(=O)(=O)c2cccnc2)cc1	40µM*	5%	0%	-1%	3%
Cc1[nH]n(C)c(=O)c1C(=O)c1c(-c2ccccc2Cl)noc1C	70%	45µM*	-1%	2%	-1%
O=c1c2c3c(sc2[nH]c(=S)n1Cc1ccco1)CCC3	20µM*	14µM*	109%	-6%	3%
O=C(COC(=O)c1nc(Cl)c(Cl)c(Cl)c1Cl)c1ccc[nH]1	?	20µM*	0%	-27%	-3%
CCOC(=O)c1cccc(NS(=O)(=O)c2c(C)nc3sc(C)cn3c2=O)c1	.	8%	.	.	-2%
O=C1c2cc(S(=O)(=O)NCCO)ccc2-c2ccc(S(=O)(=O)NCCO)cc21	-13%	7%	?	-12%	-3%
Cc1ccc(-n2c3c(cc(C(=O)NCc4ccco4)c2=O)C(=O)CC(C)(C)C3)cc1	58%	22µM*	-19%	0%	-4%
N#Cc1nc(COc2ccc(Cl)cc2Cl)oc1N1CCN(c2ccccc2)CC1	9%	?	?	5%	6%
CCN1C(=O)[C@H]2[C@@H](c3ccc(-c4ccc5c(c4)OCO5)c(OC)c3)N[C@@](CC(C)C)(C(=O)OC)[C@H]2C1=O	140%	50µM*	8%	-6%	-14%
COc1ccc(-n2ncc3c(NCc4ccco4)ncnc32)cc1	-9%	50µM*	13%	14%	-5%
O=C(CN1CCCC1)Nc1ccc(NC(=O)Nc2ccccc2Cl)cc1	16µM*	-21%	-2%	-15%	?
O=C(Nc1ccc(Cl)cc1)N1CCN(c2ccc3nnc(-c4ccc(F)cc4)n3n2)CC1	148%	2%	12%	11%	-10%
Cn1ncc2c(NCc3cccc(Cl)c3)ncnc21	.	-11%	.	.	-3%
Cc1cc(C)cc(NC(=O)C2CCCN(c3nnc(-n4c(C)ccc4C)s3)C2)c1 (centres undefined)	.	-15%	.	.	-5%
COc1cccc(-c2nc(CS(=O)CC(=O)NC(C)CCc3ccccc3)c(C)o2)c1 (centres undefined)	179%	10µM*	5%	-6%	4%
Cc1cc(C)cc(NC(=O)CSc2nnc(-c3cc4occc4n3C)n2-c2ccccc2C)c1	.	4%	.	.	18%
O=C(c1ccc(Br)o1)N1CCN(c2ccc3nnc(-c4ccc(F)cc4)n3n2)CC1	0.56µM*	-2%	-9%	11%	?
CCCCN(CC)CCCNC(=O)c1nn(-c2ccc(OC)cc2)c(=O)c2c1c1ccccc1n2C	.	8%	.	.	-3%
CC1CCCN(S(=O)(=O)c2ccc(NC(=O)CNC3CCCC3)cc2)C1 (centres undefined)	-21%	-1%	10%	-10%	?
O=[N+]([O-])/C(C(Cl)=C(Cl)Cl)=C(\Sc1ccccc1)N1CCCCC1	-6%	13µM*	-1%	-14%	-3%
CCCCNC(=O)c1ccc(-c2nc(CS(=O)(=O)c3ccc(C)cc3)c(C)o2)cc1	.	40µM*	.	.	20%
COc1ccc(-n2c(SCC(=O)N3CCc4ccccc43)nc3c([nH]c4ccccc43)c2=O)cc1	.	4%	.	.	3%
Cc1ccc(S(=O)(=O)/N=C2/C=C(Sc3ncn[nH]3)C(=O)c3ccccc32)c(C)c1	25µM*	0.63µM*	.	.	-18%
O=[N+]([O-])c1ccc(C(c2sc3nc(-c4ccco4)nn3c2O)N2CCC3(CC2)OCCO3)cc1 (centres undefined)	.	2%	.	.	0%
SMILES	AmpC no deterg	Sm TGR inh	AMA1-RON2 inh	RE007 growth inh	AmpC inh detg
COc1ccc(C)cc1NCc1ccc(OC)c(C)c1OC	-20%	2%	28µM*	-1%	-7%
Cc1ccc(-c2nc(CS(=O)CC(=O)NC3CCC(C)CC3)c(C)o2)cc1 (centres undefined)	91%	14µM*	-4%	-7%	-11%
Cc1oc(-c2ccccc2F)nc1CS(=O)CC(=O)NC1CC1 (centres undefined)	-11%	?	5%	-9%	-11%
COc1ccc(Cl)cc1NC(=O)CSc1nc(=O)n(Cc2ccco2)c2c1CCC2	.	-8%	.	.	5%
COc1ccc(N(CC(=O)NCc2ccccc2)S(=O)(=O)c2c(C)nn(C)c2C)cc1	8.9µM*	-1%	-1%	7%	?
CCOC(=O)c1c(NC(=O)/C=C/c2ccc(OCC)cc2)sc2c1CCCC2	.	-3%	.	.	9%
N/C(=N\c1nc2ccccc2o1)NC(=O)c1ccccc1	-21%	13%	102%	-7%	?
NS(=O)(=O)c1ccc(-c2ccc(C=C3C(=O)NC(=O)NC3=O)o2)cc1	-18%	?	9%	12%	-9%
COc1ccc(N=C2NC(=O)/C(=C\c3ccco3)S2)cc1	-40%	28µM*	-11%	-21%	5%
CCOC(=O)/C=C/C(=O)OCC(=O)Nc1ccc(Cl)cn1	-13%	0%	5%	?	-7%
C=C1C(=O)OC2CC3(C)OC3CCC(C)=CC(OC(C)=O)C12 (centres undefined)	.	.	11%	15%	.
O=C1[C@@H]2Cc3c([nH]c4ccccc34)[C@@H](c3ccccc3)N2C(=O)[C@@H]2Cc3c([nH]c4ccccc34)[C@@H](c3ccccc3)N12	-17%	-10%	.	.	?
COc1ccc(OC)c(CNS(=O)(=O)c2ccc(-c3coc(C)n3)cc2)c1	.	-3%	.	.	6%
COc1cc(CN2CCC(C(=O)N3CCCC(C)C3)CC2)cc(OC)c1O (centres undefined)	-19%	10µM*	-13%	-16%	-2%
O=C(Cc1cccs1)NC1CC(=O)N(c2ccc(F)cc2)C1 (centres undefined)	.	2%	.	.	1%
CN(C)S(=O)(=O)c1ccc(C(=O)OCC(=O)NCc2ccco2)cc1	-7%	35µM*	17%	-6%	2%
O=S(=O)(c1c(F)cccc1F)N1CCN(Cc2c(O)ccc3ccccc23)CC1	-1%	2.2µM*	-1%	-6%	-10%
CCCC(=O)NC(C)c1nc2ccccc2[nH]1 (centres undefined)	-4%	4%	8%	-2%	-3%
COc1ccc(Cn2c(-c3ccco3)nc3c(c(=O)c4ccccc4n3C)c2=O)cc1	-22%	50µM*	-7%	11%	2%
CNC(=S)N/N=C(\C)c1ccccc1	-19%	5.6µM*	51%	-6%	?
O=C(C1CCCN(S(=O)(=O)c2ccc(Br)s2)C1)N1CCN(c2ccc(F)cc2)CC1 (centres undefined)	.	10%	.	.	20%
Cc1ccc(NCc2ccc(O)c3ncccc23)cc1	-23%	?	14%	-14%	7%
COc1ccc(NC(=O)COC(=O)Cc2ccccc2[N+](=O)[O-])cc1OC	-24%	-9%	-11%	-15%	2%
CCCOc1cc(CC(=O)NCc2ccco2)ccc1OC	-12%	-19%	5%	24%	-2%

Screens deposited in PubChem by National Center for Advancing Translational Sciences (NCATS).
